This is part of a sample that, as a whole, favours compounds with a hit. Of some 83,000 tested, about 20% had one in any assay.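 Cell lines were cultured in 96-well plates, exposed to a single compound concentration, and assessed for percent growth 48 hours later.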 Unmarked numbers belong to inactive results. Active and inactive are the calls of the source. How the source made its calls: active means growth percent below 10; inactive means the rest.
How the values were obtained:
Experiment in all cases: NCI-60 one-dose screen, 48 h (100 = growth as untreated, 0 = no growth, -100 = all killed)
Details in all cases: 10 µM unless noted
HCT-15 colon = tested on: HCT-15 colon
HT29 colon = tested on: HT29 colon
SNB-75 CNS = tested on: SNB-75 CNS
SNB-19 CNS = tested on: SNB-19 CNS
U251 CNS = tested on: U251 CNS
PC-3 prostate = tested on: PC-3 prostate
SK-MEL-5 melanoma = tested on: SK-MEL-5 melanoma
UACC-62 melanoma = tested on: UACC-62 melanoma
LOX IMVI melanoma = tested on: LOX IMVI melanoma
SK-MEL-28 melanoma = tested on: SK-MEL-28 melanoma
SK-MEL-2 melanoma = tested on: SK-MEL-2 melanoma
EKVX NSCLC = tested on: EKVX NSCLC
SN12C renal = tested on: SN12C renal
UO-31 renal = tested on: UO-31 renal
TK-10 renal = tested on: TK-10 renal
ACHN renal = tested on: ACHN renal
CAKI-1 renal = tested on: CAKI-1 renal
A498 renal = tested on: A498 renal
MOLT-4 leukemia = tested on: MOLT-4 leukemia
CCRF-CEM leukemia = tested on: CCRF-CEM leukemia

Compound | growth (HCT-15 colon) | growth (HT29 colon) | growth (SNB-75 CNS) | growth (SNB-19 CNS) | growth (U251 CNS) | growth (PC-3 prostate) | growth (SK-MEL-5 melanoma) | growth (UACC-62 melanoma) | growth (LOX IMVI melanoma) | growth (SK-MEL-28 melanoma) | growth (SK-MEL-2 melanoma) | growth (EKVX NSCLC) | growth (SN12C renal) | growth (UO-31 renal) | growth (TK-10 renal) | growth (ACHN renal) | growth (CAKI-1 renal) | growth (A498 renal) | growth (MOLT-4 leukemia) | growth (CCRF-CEM leukemia)
CC1(C)CC[C@]2(C(=O)N3CCOCC3)CC[C@]3(C)C(=CC[C@@H]4[C@@]5(C)C/C(=C/c6ccco6)C(=O)C(C)(C)[C@@H]5CC[C@]43C)[C@@H]2C1 | 81.5% | 82.7% | 28.6% | 100% | 101% | 60.3% | 94.2% | 80.3% | 63.9% | 91.6% | 103% | 63.4% | 86% | 49.9% | 75.8% | 81.7% | 37% | 68.7% | 52.3% | –
CCO/C=N/C1=C(C#N)C(c2ccc(Cl)cc2)c2sc3c(C)cccc3c2O1 (stereo not drawn) | 12.5% | 4.77% (active) | -5.08% (active) | 18.4% | 20.7% | 12% | 30.7% | 9.19% (active) | 22.1% | 60.5% | 42.6% | 45.9% | 26.2% | 30.3% | 62.2% | 31.8% | 39.5% | -5.08% (active) | 18.8% | 16.2%
C[C@@H](Nc1ncnc2ccc(-c3cnc(Cl)c(NS(C)(=O)=O)c3)cc12)c1ccccc1 | 66% | 64.6% | -14.7% (active) | 64% | 67.9% | 41.5% | 66.3% | 35.6% | 40.2% | 50.4% | 53.7% | 19.8% | 30.1% | 26.9% | 3.2% (active) | 43.1% | 10.1% | -22.2% (active) | 20.8% | 42.6%
COc1cc(Nc2c(C#N)cnn3cc(-c4cnn(CC(C)(C)O)c4)cc23)ccc1Cl | 29.9% | 54.3% | 55.5% | 88.1% | 67.2% | 62.4% | 65.3% | 46% | 31% | 86% | 61.1% | 43.4% | 23.5% | 11.6% | 23.3% | 18% | 9.46% (active) | -24.4% (active) | 36.7% | 32.6%
O=S(=O)(NCCNc1nccc(-n2cnc3ccccc32)n1)c1ccc(Cl)cc1 | 96.6% | 103% | 79.4% | 97.7% | 102% | 103% | 99.4% | 86.4% | 93.5% | 101% | 109% | 92.2% | 96.6% | 81.6% | 101% | 96.4% | 87.4% | 84.8% | 103% | 103%
N/C(=N\C(N)=N\c1nc2ccccc2s1)c1ccc2ccccc2c1 | 69% | 104% | 48.5% | 94.7% | 47.9% | 50.6% | 97.4% | 93.4% | -45.7% (active) | 95.5% | 97.7% | 47.9% | 75.3% | 23.4% | 126% | 78.4% | 36.4% | 96.9% | 60.6% | –
O=C(NNc1nc2cc(F)ccc2n2cccc12)c1ccncn1 | 25.8% | 28.3% | -2.99% (active) | 25.1% | 12.9% | 35.6% | -22.1% (active) | 4.91% (active) | 7.82% (active) | 23.5% | 26.4% | 11.2% | 21.3% | 18.6% | 31.7% | 13.3% | 16.5% | 14.6% | 11.7% | 8.88% (active)
COc1ccc(C(=O)CSc2nc3c(c(Nc4ccc(S(N)(=O)=O)cc4)n2)CCCC3)cc1 | 88.4% | 96.4% | 119% | 94.1% | 89.9% | 83.7% | 96.6% | 93.5% | 83% | 110% | 104% | 96.7% | 89.9% | 81.1% | 120% | 89.9% | 70.9% | 86.5% | 75.7% | 83.1%
COc1cc(OC)cc(C(=O)Nc2cccc(C#Cc3cccc4[nH]nc(N)c34)c2)c1 | 31.1% | 7.34% (active) | -18.6% (active) | 57.2% | 22.5% | 31.9% | -32.6% (active) | 23.1% | 31.9% | 50.3% | -24.2% (active) | 61.1% | 30.4% | 32.2% | 54.3% | 35.4% | 24.5% | -19.2% (active) | 20.5% | 13%
COc1cc2nc(Cl)nc(Nc3cccc(C4=Nc5c(N)nc(N)nc5NC(c5ccc(Cl)cc5)C4)c3)c2cc1OC (stereo not drawn) | -7.82% (active) | 3.99% (active) | 89.9% | 12.8% | -52.4% (active) | 62.8% | 70.6% | 92% | -52.3% (active) | 73.9% | 76.9% | 95.3% | 73.7% | 89.9% | 115% | 102% | 86.8% | 99.4% | 10% | 3.94% (active)
c1cn2c(ccc3nc(-c4cn[nH]c4)c4c(c32)CCCC4)n1 | 35.1% | 62.4% | 40.5% | 75.5% | 56.1% | 48.3% | 87.6% | 33.5% | 79% | 66% | -5.11% (active) | 90.2% | 59.2% | 23% | 30.8% | 26.4% | 16.5% | -4.01% (active) | 83.4% | 81.2%
COc1ccc(/C=C/C(=O)c2cccc(NC(=O)CSc3nc4ccccc4c(=O)n3-c3ccccc3)c2)cc1OC | 89.5% | 112% | 86.2% | 93.4% | 101% | 97% | 99% | 89.9% | 91.5% | 115% | 104% | 103% | 105% | 91.9% | 125% | 100% | 88% | 99.4% | 91.1% | 115%
CC(=O)C1=C(C)NC(NN)=NC1c1cccc(Cl)c1 (stereo not drawn) | 102% | 111% | 95.9% | 103% | 95% | 96.9% | 106% | 93.9% | 111% | 106% | 112% | 96.4% | 98.2% | 85.9% | 152% | 99.4% | 91% | 93.2% | 96.8% | 97%
C#Cc1nc(/C=C/C(=O)c2nccn2C)cs1 | -72.9% (active) | -38.2% (active) | -3.26% (active) | -79.2% (active) | -74.3% (active) | -78.9% (active) | -84.2% (active) | -84.3% (active) | -81.4% (active) | -31.9% (active) | 18.6% | -59.4% (active) | -47.2% (active) | -80.7% (active) | -18.8% (active) | -94% (active) | -55.7% (active) | -88.1% (active) | -31.2% (active) | -21.6% (active)
NC(N)=Nc1ccc(Oc2cccc(NC(N)=Nc3ccc(Br)c(C(F)(F)F)c3)c2)cc1 | 83.1% | 40.1% | 62.5% | 10.2% | 21.4% | 4.3% (active) | 36.8% | 44.2% | -58.9% (active) | 64.1% | 83.2% | 59.3% | 24.5% | 89.3% | 65.3% | 92.9% | 72% | 48.4% | 49.3% | 53.3%

From PubChem BioAssay (NCI)
